Measured values as given in PubChem BioAssay (NCI).
About 83,000 compounds went through this panel and 20% of them were active in at least one assay; those are over-represented in the sample as a whole.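 Plates (96-well) were seeded with cells, treated with compound at one concentration, and incubated for 48 hours before percent growth was determined.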 Activity calls are given as the source filed them. The calls were made as follows: active = growth percent below 10; inactive = the rest.

What was measured:
Assay in all cases: NCI-60 one-dose screen, 48 h (100 = growth as untreated, 0 = no growth, -100 = all killed)
Conditions in all cases: 10 µM unless noted
[1] = test system: RPMI-8226 leukemia
[2] = test system: OVCAR-8 ovarian
[3] = test system: OVCAR-5 ovarian
[4] = test system: OVCAR-4 ovarian
[5] = test system: SK-OV-3 ovarian
[6] = test system: IGROV1 ovarian
[7] = test system: OVCAR-3 ovarian
[8] = test system: HS 578T breast
[9] = test system: NCI/ADR-RES ovarian
[10] = test system: T-47D breast
[11] = test system: BT-549 breast
[12] = test system: MDA-MB-435 melanoma
[13] = test system: SW-620 colon
[14] = test system: MCF7 breast
[15] = test system: HCT-116 colon
[16] = test system: HCC-2998 colon
[17] = test system: KM12 colon

Measured: growth

O=C1/C(=C/c2ccc(Cl)cc2)CN(Cc2cn(CCNc3ccnc4cc(Cl)ccc34)nn2)C/C1=C\c1ccc(Cl)cc1
active: [1] -22% | [2] -59.5% | [3] -94.9% | [4] -4.44% | [5] -95.5% | [6] -75.7% | [7] -100% | [8] -19.8% | [9] -26.6% | [10] -32.6% | [11] -96.4% | [12] -98.6% | [13] -92.5% | [14] -100% | [15] -85.5% | [16] -95.1% | [17] -93.9%

COc1ccc(Nc2ncccc2C(=O)NCc2cn(Cc3cccc(Oc4ccccc4)c3)nn2)cc1
active: [7] -4.73% | [12] -16.3%
inactive: [1] 55.4% | [2] 65.6% | [3] 75.2% | [4] 71.1% | [5] 36.8% | [6] 53.5% | [8] 48.7% | [9] 16.3% | [10] 50.5% | [11] 53.1% | [13] 24.6% | [14] 20% | [15] 23.3% | [16] 41.7% | [17] 20.2%

NC(=O)CCCN1C/C(=C\c2ccccc2)C(=O)c2ccccc21
inactive: [1] 101% | [2] 98.4% | [3] 101% | [4] 98.9% | [5] 89.5% | [6] 102% | [7] 109% | [8] 99.6% | [9] 109% | [10] 83.2% | [11] 93.7% | [12] 101% | [13] 97.6% | [14] 96.7% | [15] 101% | [16] 93.8% | [17] 101%

CCC(C)/C(=C\C#N)NCCCN/C(=C/C#N)C(C)CC (stereo unspecified)
inactive: [1] 88.7% | [2] 100% | [3] 102% | [4] 109% | [5] 105% | [6] 102% | [7] 126% | [8] 101% | [9] 105% | [10] 97% | [11] 105% | [12] 105% | [13] 107% | [14] 100% | [15] 91.1% | [16] 99.1% | [17] 105%

O=C(Nc1ccc2c(c1)OCO2)C(=O)c1c[nH]c2cc(F)ccc12
inactive: [1] 64% | [2] 59% | [3] 77.6% | [4] 50.7% | [5] 59.7% | [6] 59.6% | [7] 50.5% | [8] 50.1% | [9] 47.6% | [10] 46.7% | [11] 70.3% | [12] 34.7% | [13] 34.3% | [14] 57.7% | [15] 56.7% | [16] 25.3% | [17] 27.1%

O=C(O)/C=C/C(=O)c1ccc(Cl)cc1
inactive: [1] 115% | [2] 95.9% | [3] 115% | [4] 116% | [5] 107% | [6] 114% | [7] 105% | [8] 119% | [9] 109% | [10] 95.5% | [11] 98.1% | [12] 121% | [13] 108% | [14] 102% | [15] 108% | [16] 109% | [17] 106%

CN1CCN(CCCOc2ccc3nc(Nc4ccc(Cl)c(C(F)(F)F)c4)ccc3c2)CC1
active: [13] 0.0049% | [16] 6.68%
inactive: [1] 18.1% | [2] 73.6% | [3] 72.1% | [4] 66.6% | [5] 91.4% | [6] 46.2% | [7] 59.3% | [8] 46% | [9] 62.8% | [10] 76.7% | [11] 102% | [12] 59.6% | [14] 27.1% | [15] 26.3% | [17] 28.8%

O=c1ccn(C2CC(O)C(O)C(CO)O2)c(=O)[nH]1 (stereo unspecified)
inactive: [1] 85.7% | [2] 116% | [3] 108% | [4] 108% | [5] 114% | [6] 118% | [7] 123% | [8] 120% | [9] 113% | [10] 102% | [11] 114% | [12] 116% | [13] 114% | [14] 97.4% | [15] 107% | [16] 117% | [17] 121%

O=c1[nH]c2ccc(Br)cc2c2c1C(c1ccc(Cl)cc1)c1c(ncn3nc(-c4ccco4)nc13)O2 (stereo unspecified)
inactive: [1] 58.4% | [2] 79.3% | [3] 73.6% | [4] 67.5% | [5] 59.8% | [6] 44% | [7] 81.7% | [8] 35.6% | [9] 88.2% | [10] 60.9% | [11] 76.9% | [12] 85.2% | [13] 73.6% | [14] 68.7% | [15] 67.5% | [16] 86.6% | [17] 94.5%

C=C(C)[C@@H]1C[C@@H]2Cc3cc(F)ccc3N1O2
inactive: [1] 65.2% | [2] 97.1% | [3] 93.8% | [4] 101% | [5] 104% | [6] 108% | [7] 112% | [8] 99% | [9] 99.6% | [10] 107% | [11] 106% | [12] 104% | [13] 98.6% | [14] 95.6% | [15] 98.2% | [16] 93.9% | [17] 103%

CN(C)CC(C(=O)c1ccccc1)c1ccccc1 (stereo unspecified)
inactive: [3] 59.3% | [4] 43.1% | [5] 88.4% | [6] 48.6% | [8] 60.5% | [9] 17.1% | [10] 66.6% | [11] 23.3% | [12] 23.1% | [14] 10.5% | [16] 74.9% | [17] 10.8%
active: [1] -34.4% | [2] 9.37% | [7] -92.6% | [13] -61.9% | [15] -94.7%

COc1ccc(C2=Nn3c(nnc3-n3nc(C)cc3C)SC2)cc1
active: [5] -3.05% | [7] -47.9% | [8] 7.5% | [12] -16.1% | [15] 5.57% | [16] 4.24%
inactive: [1] 20.9% | [2] 17.6% | [3] 48.7% | [4] 61.1% | [6] 32.2% | [9] 10.7% | [10] 77.6% | [11] 18.6% | [13] 21.7% | [14] 16.9% | [17] 10%

CCCCN(CCCC)c1ccc(C(=N)c2ccc(N(CCCC)CCCC)cc2)cc1
active: [1] -74.3% | [2] -82.1% | [3] -82.4% | [4] -79.3% | [5] -22.6% | [6] -53.5% | [7] -99.2% | [8] -45% | [9] -87.5% | [10] -31.3% | [11] -7.68% | [12] -72.4% | [13] -84% | [14] -85.5% | [15] -99.9% | [16] -96.7% | [17] -95.1%

CCOC(=O)NNC(=S)Nc1ccccc1
inactive: [1] 105% | [2] 102% | [3] 116% | [4] 100% | [5] 111% | [6] 107% | [7] 116% | [8] 103% | [9] 106% | [10] 113% | [11] 103% | [12] 94.9% | [13] 110% | [15] 104% | [16] 117% | [17] 106%

O=c1[nH]c(NCc2ccccc2)nc2nc(Nc3ccc(NC(=S)Nc4ccccc4)cc3)nc(-c3ccc(O)cc3O)c12
inactive: [1] 90.8% | [2] 87.4% | [3] 111% | [4] 114% | [5] 97.9% | [6] 70.3% | [7] 111% | [8] 88.1% | [9] 106% | [10] 84% | [11] 155% | [12] 105% | [13] 95.6% | [14] 96.7% | [15] 99.2% | [16] 113% | [17] 96.3%

COc1ccc(-c2c(N)n[nH]c2-c2cc(OC)c(OC)c(OC)c2)cc1
inactive: [1] 27% | [2] 21.2% | [3] 37.5% | [4] 47.7% | [5] 15.4% | [6] 26.9% | [10] 75.1% | [11] 50.9% | [13] 21% | [14] 23% | [17] 14%
active: [7] -36.1% | [8] -8.33% | [9] -20.2% | [12] -40.7% | [15] 9.76%

COc1ccc(C2C=C(c3ccc(N)cc3)N=C3SC=CN32)cc1OC (stereo unspecified)
inactive: [1] 101% | [2] 98.7% | [3] 108% | [4] 102% | [5] 115% | [6] 101% | [7] 107% | [8] 127% | [9] 106% | [10] 102% | [11] 108% | [12] 106% | [13] 112% | [14] 98.6% | [15] 107% | [17] 99.5%
